{"source": "the supplement of paper PMC9135407", "test_system": "primary human hepatic stellate cells (donor 1)", "experiment": "scaled lipid accumulation score (0 = DMSO-like, 1 = nortriptyline-like); higher = stronger HSC inactivation (lipid re-accumulation), active = hit call of the paper", "settings": "48 h", "key": {"[1]": {"settings": "library stock concentration: 3.33 mM"}, "[2]": {"settings": "library stock concentration: 10 mM"}, "[3]": {"settings": "library stock concentration: 1 mM"}, "[4]": {"settings": "library stock concentration: 80 uM"}, "[5]": {"settings": "library stock concentration: 400 uM"}, "[6]": {"settings": "library stock concentration: 2 mM"}, "[7]": {"settings": "library stock concentration: 6.2 mM"}, "[8]": {"settings": "library stock concentration: 6.3 mM"}}, "note": "Several values for one entry are separate records, joined by “and”; a condition that tells them apart may be missing. Equal values may be shown once. Where a name gives a salt, the structure may show the parent alone. In all, about 5,800 compounds went through this assay and about 620 (11%) showed activity. This excerpt belongs to a sample that is enriched for actives. Unmarked numbers belong to inactive results.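 How the source made its calls: active = score above a cut-off or among the top three wells of a plate; in these data no inactive exceeds 0.85.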", "data": [{"smiles": "CCOc1nc(NC(=O)Cc2cc(OC)ccc2OC)cc(N)c1C#N", "note": "[JNK Inhibitor VIII]", "values": [{"measurement": "scaled lipid accumulation score", "setting": "[1]", "value": "≤ 0"}]}, {"smiles": "CNc1cc(OC)c(C(=O)NC2CCN(Cc3ccccc3)C2C)cc1Cl", "note": "(stereo not drawn) [Nemonapride]", "values": [{"measurement": "scaled lipid accumulation score", "setting": "[2]", "value": 0.728}]}, {"smiles": "NC(=O)Nc1sc(-c2ccccc2)cc1C(N)=O", "note": "[IKK-2 Inhibitor VI]", "values": [{"measurement": "scaled lipid accumulation score", "setting": "[1]", "value": "≤ 0"}]}, {"smiles": "COc1cccc(CCc2ccccc2OCC[C@@H]2C[C@@H](O)CN2C)c1.Cl", "values": [{"measurement": "scaled lipid accumulation score", "setting": "[2]", "value": "1.18 (active)"}]}, {"smiles": "c1ccc2c(Cc3c[nH]c4ccccc34)c[nH]c2c1", "note": "[Diidolylmethane]", "values": [{"measurement": "scaled lipid accumulation score", "setting": "[3]", "value": "≤ -0.021"}]}, {"smiles": "OC1(c2ccc(Cl)cc2)CCN(Cc2c[nH]c3ccccc23)CC1", "values": [{"measurement": "scaled lipid accumulation score", "setting": "[2]", "value": "1.17 (active)"}]}, {"smiles": "OCc1c[nH]c2ccccc12", "note": "[Indole-3-carbinol]", "values": [{"measurement": "scaled lipid accumulation score", "setting": "[1]", "value": "≤ 0"}, {"measurement": "scaled lipid accumulation score", "setting": "[2]", "value": "≤ 0"}]}, {"smiles": "CC[C@@H](CC[C@@H](C)[C@H]1CC[C@H]2[C@@H]3CCC4C[C@@H](O)CC[C@]4(C)[C@H]3CC[C@]12C)C(C)C", "note": "(stereo partly drawn) [Beta-sistosterol]", "values": [{"measurement": "scaled lipid accumulation score", "value": "≤ 0"}]}, {"smiles": "COc1cc(OC)cc(OC)c1", "note": "[1,3,5-trimethoxybenzene]", "values": [{"measurement": "scaled lipid accumulation score", "setting": "[2]", "value": "≤ 0"}]}, {"smiles": "COc1ccc2nc3n[nH]c(C)c3c(NCCOCCO)c2c1", "values": [{"measurement": "scaled lipid accumulation score", "setting": "[4]", "value": "≤ -0.001"}, {"measurement": "scaled lipid accumulation score", "setting": "[5]", "value": "≤ -0.001"}, {"measurement": "scaled lipid accumulation score", "setting": "[6]", "value": "≤ -0.001"}, {"measurement": "scaled lipid accumulation score", "setting": "[1]", "value": 0.203}, {"measurement": "scaled lipid accumulation score", "setting": "[2]", "value": 0.021}]}, {"smiles": "COc1ccc(-c2ccc3ncc4c(c3c2)n(-c2ccc(N3CCNCC3)c(C(F)(F)F)c2)c(=O)n4C)cn1", "values": [{"measurement": "scaled lipid accumulation score", "setting": "[4]", "value": 0.133}, {"measurement": "scaled lipid accumulation score", "setting": "[6]", "value": 0.546}, {"measurement": "scaled lipid accumulation score", "setting": "[1]", "value": 0.237}, {"measurement": "scaled lipid accumulation score", "setting": "[2]", "value": "≤ 0 and 0.223"}]}, {"smiles": "COc1ccc(-c2ccc3ncc4c(c3c2)n(-c2ccc(N3CCNCC3)c(C(F)(F)F)c2)c(=O)n4C)cn1.O=C(O)/C=C\\C(=O)O", "values": [{"measurement": "scaled lipid accumulation score", "setting": "[5]", "value": "0.909 (active)"}]}, {"smiles": "COc1cc(OC)cc(-c2ccc3ncc4ccc(=O)n(-c5ccc(N6CCNCC6)c(C(F)(F)F)c5)c4c3c2)c1", "values": [{"measurement": "scaled lipid accumulation score", "setting": "[4]", "value": 0.045}, {"measurement": "scaled lipid accumulation score", "setting": "[5]", "value": 0.305}, {"measurement": "scaled lipid accumulation score", "setting": "[6]", "value": 0.652}, {"measurement": "scaled lipid accumulation score", "setting": "[2]", "value": 0.426}]}, {"smiles": "S=c1[nH]c(-c2ccccc2)cn1-c1ccccc1", "values": [{"measurement": "scaled lipid accumulation score", "setting": "[2]", "value": "≤ -0.07"}]}, {"smiles": "Nc1c2c(nc3c1CCC3)CCCC2", "values": [{"measurement": "scaled lipid accumulation score", "setting": "[2]", "value": "≤ 0"}]}, {"smiles": "CCCCCCCCCCCCCCCCOC[C@H](COP(=O)([O-])OCC[N+](C)(C)C)OC(=O)CCCCCCCC(=O)O", "note": "[Azelaoyl PAF]", "values": [{"measurement": "scaled lipid accumulation score", "setting": "[3]", "value": "≤ 0"}]}, {"smiles": "CC(CN1c2ccccc2Sc2ccccc21)N(C)C", "note": "(stereo not drawn) [Promethazine HCl]", "values": [{"measurement": "scaled lipid accumulation score", "setting": "[1]", "value": "≤ 0"}, {"measurement": "scaled lipid accumulation score", "setting": "library stock concentration: 7 mM", "value": 0.609}, {"measurement": "scaled lipid accumulation score", "setting": "[2]", "value": 0.62}]}, {"smiles": "CN(C)CCCN1c2ccccc2Sc2ccccc21.Cl", "note": "[Promazine hydrochloride]", "values": [{"measurement": "scaled lipid accumulation score", "setting": "[2]", "value": "0.923 (active)"}]}, {"smiles": "CN(C)CCCN1c2ccccc2Sc2ccc(Cl)cc21", "note": "[Chlorpromazine hydrochloride]", "values": [{"measurement": "scaled lipid accumulation score", "value": 0.717}, {"measurement": "scaled lipid accumulation score", "setting": "[2]", "value": 0.259}]}, {"smiles": "CC(CN1c2ccccc2Sc2ccccc21)N(C)C", "note": "(stereo not drawn) [Promethazine hydrochloride]", "values": [{"measurement": "scaled lipid accumulation score", "value": 0.571}, {"measurement": "scaled lipid accumulation score", "setting": "[7]", "value": 0.655}, {"measurement": "scaled lipid accumulation score", "setting": "[2]", "value": 0.748}]}, {"smiles": "CN(C)CCCN1c2ccccc2Sc2ccc(Cl)cc21", "note": "[Chlorpromazine] [listing 1 of 2 here]", "values": [{"measurement": "scaled lipid accumulation score", "setting": "[8]", "value": "1.09 (active)"}]}, {"smiles": "CN(C)CCCN1c2ccccc2Sc2ccc(Cl)cc21", "values": [{"measurement": "scaled lipid accumulation score", "setting": "[2]", "value": 0.711}]}, {"smiles": "CC(CN1c2ccccc2Sc2ccccc21)N(C)C.Cl", "note": "(stereo not drawn) [Promethazine hydrochloride]", "values": [{"measurement": "scaled lipid accumulation score", "setting": "[2]", "value": "0.888 (active)"}]}, {"smiles": "CN(C)CCCN1c2ccccc2Sc2ccc(Cl)cc21.Cl", "note": "[Chlorpromazine HCl]", "values": [{"measurement": "scaled lipid accumulation score", "setting": "[2]", "value": "0.833 (active)"}]}, {"smiles": "CN(C)CCCN1c2ccccc2Sc2ccc(Cl)cc21", "note": "[Chlorpromazine] [listing 2 of 2 here]", "values": [{"measurement": "scaled lipid accumulation score", "setting": "[2]", "value": 0.466}]}, {"smiles": "CN(C)CCCN1c2ccccc2Sc2ccc(Cl)cc21", "note": "[Chlorpromazine HCl]", "values": [{"measurement": "scaled lipid accumulation score", "setting": "[1]", "value": 0.38}, {"measurement": "scaled lipid accumulation score", "setting": "[8]", "value": 0.53}]}, {"smiles": "CC(CN1c2ccccc2Sc2ccccc21)N(C)C", "note": "(stereo not drawn) [Phenergan]", "values": [{"measurement": "scaled lipid accumulation score", "setting": "[2]", "value": 0.649}]}, {"smiles": "CCN(CC)C(C)CN1c2ccccc2Sc2ccccc21", "note": "(stereo not drawn) [Ethopropazine hydrochloride]", "values": [{"measurement": "scaled lipid accumulation score", "value": 0.644}, {"measurement": "scaled lipid accumulation score", "setting": "library stock concentration: 5.7 mM", "value": 0.667}, {"measurement": "scaled lipid accumulation score", "setting": "[2]", "value": "0.301 and 0.673"}]}, {"smiles": "CN(C)CCCN1c2ccccc2Sc2ccccc21", "note": "[Promazine hydrochloride]", "values": [{"measurement": "scaled lipid accumulation score", "value": 0.365}, {"measurement": "scaled lipid accumulation score", "setting": "[7]", "value": 0.834}, {"measurement": "scaled lipid accumulation score", "setting": "[2]", "value": 0.324}]}, {"smiles": "CCCCCC(O)C=CC1C(O)CC(O)C1CC=CCCCC(=O)OC", "note": "(stereo not drawn) [Prostaglandin F2.alpha. methyl ester]", "values": [{"measurement": "scaled lipid accumulation score", "setting": "[3]", "value": "≤ 0"}]}, {"smiles": "Nc1ncnc2c1nc(Br)n2[C@@H]1O[C@@H]2COP(=O)(O)O[C@H]2[C@H]1O", "note": "[8-Bromo-cAMP, sodium salt]", "values": [{"measurement": "scaled lipid accumulation score", "setting": "[2]", "value": "≤ -0.006"}]}, {"smiles": "Nc1ncnc2c1nc(Br)n2[C@@H]1O[C@@H]2COP(=O)(O)O[C@H]2[C@H]1O", "note": "[8-Bromo-cAMP]", "values": [{"measurement": "scaled lipid accumulation score", "setting": "library stock concentration: 12.3 mM", "value": 0.137}]}]}
